Measurements reported in PMC7862700, “An all-to-all approach to the identification of sequence-specific readers for epigenetic DNA modifications on cytosine”.

Experiments:
Experiment in all cases: DAPPL (digital affinity profiling via proximity ligation, sequencing); 10 mM Tris-HCl pH 7.5, 50 mM NaCl, 1 mM DTT, 4% glycerol, room temperature, 30 min; GST-TFs on glutathione beads, 16-mer random dsDNA library, 0.1% formaldehyde crosslink after washing; high values mean tight binding
FLI1 = biological target: T1, FLI1 (Homo sapiens, UniProt Q01543 1-452); conditions: protein: recombinant; tags: N-terminal GST; dsDNA, one strand shown
T1 sequence: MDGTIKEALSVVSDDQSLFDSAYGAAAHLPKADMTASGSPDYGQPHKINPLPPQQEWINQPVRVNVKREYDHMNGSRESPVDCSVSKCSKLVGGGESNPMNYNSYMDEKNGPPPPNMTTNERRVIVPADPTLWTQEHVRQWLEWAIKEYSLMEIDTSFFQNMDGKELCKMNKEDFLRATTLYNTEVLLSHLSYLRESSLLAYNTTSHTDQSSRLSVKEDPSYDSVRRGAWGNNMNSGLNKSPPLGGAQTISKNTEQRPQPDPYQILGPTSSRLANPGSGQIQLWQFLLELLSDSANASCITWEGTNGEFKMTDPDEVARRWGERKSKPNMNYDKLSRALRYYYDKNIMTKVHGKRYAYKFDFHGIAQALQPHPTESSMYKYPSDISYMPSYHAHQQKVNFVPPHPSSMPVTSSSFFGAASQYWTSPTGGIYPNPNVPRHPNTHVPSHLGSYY
Outline: (§1)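 Each value of binding signal is a hexamer's read frequency for a factor divided by the same hexamer's frequency in the tag-only sample. Barcoded, bead-captured GST fusions of human transcription factors made in yeast were pooled with that sample and incubated with 200 nmole of a random double-stranded 16-mer DNA library in Tris/NaCl/DTT/glycerol buffer at room temperature for 30 min. Washing, 0.1% formaldehyde crosslinking, proximity ligation, PCR and Illumina NextSeq500 sequencing followed.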

ELK1 = biological target: T2, ELK1 (Homo sapiens, UniProt P19419 1-428); conditions: protein: recombinant; tags: N-terminal GST; dsDNA, one strand shown
T2 sequence: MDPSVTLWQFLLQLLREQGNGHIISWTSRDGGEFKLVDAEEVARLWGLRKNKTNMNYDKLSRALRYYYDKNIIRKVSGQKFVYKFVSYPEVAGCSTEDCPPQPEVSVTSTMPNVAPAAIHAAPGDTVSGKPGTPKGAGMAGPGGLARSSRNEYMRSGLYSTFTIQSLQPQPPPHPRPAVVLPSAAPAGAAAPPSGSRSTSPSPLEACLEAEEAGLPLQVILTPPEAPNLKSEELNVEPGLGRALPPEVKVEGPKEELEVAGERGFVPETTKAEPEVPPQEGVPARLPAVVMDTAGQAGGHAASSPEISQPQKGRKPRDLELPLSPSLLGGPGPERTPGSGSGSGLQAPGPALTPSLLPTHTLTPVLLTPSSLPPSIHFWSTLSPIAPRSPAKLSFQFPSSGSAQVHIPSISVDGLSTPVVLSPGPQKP
Outline: as §1

GABPA = biological target: T3, GABPA (Homo sapiens, UniProt Q06546 1-454); conditions: protein: recombinant; tags: N-terminal GST; dsDNA, one strand shown
T3 sequence: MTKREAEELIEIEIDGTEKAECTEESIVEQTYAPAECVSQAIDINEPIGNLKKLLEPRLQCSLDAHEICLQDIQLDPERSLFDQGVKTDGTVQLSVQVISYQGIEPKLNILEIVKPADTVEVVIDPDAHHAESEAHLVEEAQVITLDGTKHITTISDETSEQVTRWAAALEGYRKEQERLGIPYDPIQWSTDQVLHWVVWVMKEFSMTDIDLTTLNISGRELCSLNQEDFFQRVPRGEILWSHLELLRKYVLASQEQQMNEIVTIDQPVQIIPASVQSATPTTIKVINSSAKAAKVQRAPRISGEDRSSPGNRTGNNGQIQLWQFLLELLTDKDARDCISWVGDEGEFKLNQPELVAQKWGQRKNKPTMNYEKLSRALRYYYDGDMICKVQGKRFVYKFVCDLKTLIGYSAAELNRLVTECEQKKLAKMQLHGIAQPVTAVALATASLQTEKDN
Outline: as §1

ERG = biological target: T4, ERG (Homo sapiens, UniProt P11308 1-479); conditions: protein: recombinant; tags: N-terminal GST; dsDNA, one strand shown
T4 sequence: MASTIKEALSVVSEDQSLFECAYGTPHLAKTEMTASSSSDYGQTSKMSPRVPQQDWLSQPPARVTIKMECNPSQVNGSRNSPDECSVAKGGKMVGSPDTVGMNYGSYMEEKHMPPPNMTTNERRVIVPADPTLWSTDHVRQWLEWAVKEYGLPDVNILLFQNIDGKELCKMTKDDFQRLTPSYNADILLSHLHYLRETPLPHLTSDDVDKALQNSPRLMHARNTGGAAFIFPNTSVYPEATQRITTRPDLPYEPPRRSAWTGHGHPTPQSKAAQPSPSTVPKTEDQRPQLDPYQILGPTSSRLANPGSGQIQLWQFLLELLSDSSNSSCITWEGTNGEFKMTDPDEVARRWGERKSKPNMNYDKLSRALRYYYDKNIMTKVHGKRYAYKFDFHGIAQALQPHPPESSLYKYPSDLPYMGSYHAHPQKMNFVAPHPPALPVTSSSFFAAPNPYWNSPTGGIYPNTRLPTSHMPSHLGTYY
Outline: as §1

ELF1 = ELF1 (Homo sapiens, UniProt P32519 1-619); conditions: protein: recombinant; tags: N-terminal GST; dsDNA, one strand shown
Outline: as §1

EHF = biological target: T5, EHF (Homo sapiens, UniProt Q9NZC4 1-300); conditions: protein: recombinant; tags: N-terminal GST; dsDNA, one strand shown
T5 sequence: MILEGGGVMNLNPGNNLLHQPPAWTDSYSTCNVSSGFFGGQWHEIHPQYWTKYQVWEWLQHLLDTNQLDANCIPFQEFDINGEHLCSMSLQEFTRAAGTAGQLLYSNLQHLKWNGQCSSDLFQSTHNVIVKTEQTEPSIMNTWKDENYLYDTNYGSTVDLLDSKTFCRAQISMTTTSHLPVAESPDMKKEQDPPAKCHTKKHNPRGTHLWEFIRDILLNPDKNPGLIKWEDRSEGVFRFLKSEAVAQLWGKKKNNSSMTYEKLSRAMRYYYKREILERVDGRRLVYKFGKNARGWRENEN
Outline: as §1

SPI1 = SPI1 (Homo sapiens, UniProt P17947 1-270); conditions: protein: recombinant; tags: N-terminal GST; dsDNA, one strand shown
Outline: as §1

SPIB = SPIB (Homo sapiens, UniProt Q01892 1-262); conditions: protein: recombinant; tags: N-terminal GST; dsDNA, one strand shown
Outline: as §1

ELK3 = biological target: T6, ELK3 (Homo sapiens, UniProt P41970 1-407); conditions: protein: recombinant; tags: N-terminal GST; dsDNA, one strand shown
T6 sequence: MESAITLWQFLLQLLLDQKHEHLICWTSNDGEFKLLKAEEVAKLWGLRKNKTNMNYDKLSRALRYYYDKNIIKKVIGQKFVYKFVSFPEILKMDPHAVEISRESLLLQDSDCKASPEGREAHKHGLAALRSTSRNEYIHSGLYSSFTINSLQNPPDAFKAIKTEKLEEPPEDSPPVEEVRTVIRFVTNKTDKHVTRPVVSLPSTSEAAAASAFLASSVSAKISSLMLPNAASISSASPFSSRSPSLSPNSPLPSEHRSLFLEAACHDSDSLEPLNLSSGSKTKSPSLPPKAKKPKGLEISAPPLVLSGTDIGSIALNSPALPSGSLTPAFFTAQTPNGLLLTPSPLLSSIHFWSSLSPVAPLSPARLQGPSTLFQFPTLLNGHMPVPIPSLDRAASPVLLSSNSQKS
Outline: as §1

FEV = biological target: T7, FEV (Homo sapiens, UniProt Q99581 1-238); conditions: protein: recombinant; tags: N-terminal GST; dsDNA, one strand shown
T7 sequence: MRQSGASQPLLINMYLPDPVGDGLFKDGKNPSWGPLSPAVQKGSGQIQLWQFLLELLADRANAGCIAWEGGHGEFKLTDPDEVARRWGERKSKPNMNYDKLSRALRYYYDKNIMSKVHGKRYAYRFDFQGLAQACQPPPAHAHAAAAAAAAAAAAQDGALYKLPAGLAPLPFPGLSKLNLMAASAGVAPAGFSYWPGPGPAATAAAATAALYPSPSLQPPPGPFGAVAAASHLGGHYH
Outline: as §1

ETV5 = ETV5 (Homo sapiens, UniProt P41161 1-510); conditions: protein: recombinant; tags: N-terminal GST; dsDNA, one strand shown
Outline: as §1

HSF1 = HSF1 (Homo sapiens, UniProt Q00613 1-529); conditions: protein: recombinant; tags: N-terminal GST; chain copies: 3; dsDNA, one strand shown
Outline: as §1

SPIC = biological target: T8, SPIC (Homo sapiens, UniProt Q8N5J4 1-248); conditions: protein: recombinant; tags: N-terminal GST; dsDNA, one strand shown
T8 sequence: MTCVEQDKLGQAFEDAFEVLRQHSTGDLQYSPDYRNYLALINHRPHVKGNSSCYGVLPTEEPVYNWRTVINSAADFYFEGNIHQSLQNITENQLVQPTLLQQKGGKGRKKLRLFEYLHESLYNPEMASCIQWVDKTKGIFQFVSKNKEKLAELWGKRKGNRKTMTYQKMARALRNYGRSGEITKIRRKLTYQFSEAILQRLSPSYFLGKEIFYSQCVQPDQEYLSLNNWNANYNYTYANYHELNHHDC
Outline: as §1

ELF4 = ELF4 (Homo sapiens, UniProt Q99607 1-663); conditions: protein: recombinant; tags: N-terminal GST; dsDNA, one strand shown
Outline: as §1

ELK4 = biological target: T9, ELK4 (Homo sapiens, UniProt P28324-2 1-405); conditions: protein: recombinant; tags: N-terminal GST; dsDNA, one strand shown
T9 sequence: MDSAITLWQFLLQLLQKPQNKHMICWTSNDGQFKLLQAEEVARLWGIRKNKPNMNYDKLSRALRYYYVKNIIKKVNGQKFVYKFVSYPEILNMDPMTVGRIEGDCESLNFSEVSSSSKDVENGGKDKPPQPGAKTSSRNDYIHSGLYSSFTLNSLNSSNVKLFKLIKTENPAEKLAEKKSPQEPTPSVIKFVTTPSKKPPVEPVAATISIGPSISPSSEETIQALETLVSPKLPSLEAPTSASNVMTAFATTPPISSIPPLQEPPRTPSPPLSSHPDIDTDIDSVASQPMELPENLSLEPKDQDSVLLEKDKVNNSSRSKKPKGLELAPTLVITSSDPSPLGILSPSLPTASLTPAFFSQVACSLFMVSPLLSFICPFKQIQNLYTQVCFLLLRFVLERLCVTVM
Outline: as §1

ETV2 = biological target: T10, ETV2 (Homo sapiens, UniProt O00321 1-342); conditions: protein: recombinant; tags: N-terminal GST; dsDNA, one strand shown
T10 sequence: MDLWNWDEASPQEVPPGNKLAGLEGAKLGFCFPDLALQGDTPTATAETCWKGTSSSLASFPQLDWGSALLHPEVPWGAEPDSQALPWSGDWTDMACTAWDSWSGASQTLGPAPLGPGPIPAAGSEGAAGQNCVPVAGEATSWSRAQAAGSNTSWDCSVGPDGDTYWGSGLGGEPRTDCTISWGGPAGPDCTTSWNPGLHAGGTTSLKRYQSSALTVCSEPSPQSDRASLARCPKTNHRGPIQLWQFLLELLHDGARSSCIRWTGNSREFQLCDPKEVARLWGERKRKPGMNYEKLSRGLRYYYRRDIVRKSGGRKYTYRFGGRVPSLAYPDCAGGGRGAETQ
Outline: as §1

ELF3 = biological target: T11, ELF3 (Homo sapiens, UniProt P78545 1-371); conditions: protein: recombinant; tags: N-terminal GST; dsDNA, one strand shown
T11 sequence: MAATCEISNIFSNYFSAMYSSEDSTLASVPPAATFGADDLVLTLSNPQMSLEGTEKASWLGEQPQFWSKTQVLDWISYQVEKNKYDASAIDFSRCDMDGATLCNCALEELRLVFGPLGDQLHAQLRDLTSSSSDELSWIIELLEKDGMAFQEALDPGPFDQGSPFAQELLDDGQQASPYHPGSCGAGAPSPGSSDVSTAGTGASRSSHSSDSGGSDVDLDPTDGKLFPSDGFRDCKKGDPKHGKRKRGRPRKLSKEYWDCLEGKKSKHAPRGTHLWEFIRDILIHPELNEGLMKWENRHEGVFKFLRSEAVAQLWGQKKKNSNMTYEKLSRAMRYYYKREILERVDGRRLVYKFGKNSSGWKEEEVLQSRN
Outline: as §1

ETV1 = ETV1 (Homo sapiens, UniProt P50549 1-477); conditions: protein: recombinant; tags: N-terminal GST; dsDNA, one strand shown
Outline: as §1

Chain of ETV5 (P41161 whole entry): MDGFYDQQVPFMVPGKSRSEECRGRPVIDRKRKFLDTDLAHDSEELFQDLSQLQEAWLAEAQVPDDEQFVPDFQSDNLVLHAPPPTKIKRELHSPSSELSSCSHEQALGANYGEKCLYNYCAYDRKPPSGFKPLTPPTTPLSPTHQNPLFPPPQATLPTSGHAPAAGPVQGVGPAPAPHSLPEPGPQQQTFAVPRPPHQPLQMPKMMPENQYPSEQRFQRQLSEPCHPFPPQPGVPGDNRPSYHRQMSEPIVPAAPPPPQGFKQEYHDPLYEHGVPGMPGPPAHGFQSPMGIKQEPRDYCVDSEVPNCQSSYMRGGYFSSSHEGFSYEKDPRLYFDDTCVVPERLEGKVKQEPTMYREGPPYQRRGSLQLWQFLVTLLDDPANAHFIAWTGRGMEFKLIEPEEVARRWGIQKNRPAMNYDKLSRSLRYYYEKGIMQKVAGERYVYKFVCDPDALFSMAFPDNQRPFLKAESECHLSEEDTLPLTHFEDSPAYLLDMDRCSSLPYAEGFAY
Chain of ELF1 (P32519 whole entry): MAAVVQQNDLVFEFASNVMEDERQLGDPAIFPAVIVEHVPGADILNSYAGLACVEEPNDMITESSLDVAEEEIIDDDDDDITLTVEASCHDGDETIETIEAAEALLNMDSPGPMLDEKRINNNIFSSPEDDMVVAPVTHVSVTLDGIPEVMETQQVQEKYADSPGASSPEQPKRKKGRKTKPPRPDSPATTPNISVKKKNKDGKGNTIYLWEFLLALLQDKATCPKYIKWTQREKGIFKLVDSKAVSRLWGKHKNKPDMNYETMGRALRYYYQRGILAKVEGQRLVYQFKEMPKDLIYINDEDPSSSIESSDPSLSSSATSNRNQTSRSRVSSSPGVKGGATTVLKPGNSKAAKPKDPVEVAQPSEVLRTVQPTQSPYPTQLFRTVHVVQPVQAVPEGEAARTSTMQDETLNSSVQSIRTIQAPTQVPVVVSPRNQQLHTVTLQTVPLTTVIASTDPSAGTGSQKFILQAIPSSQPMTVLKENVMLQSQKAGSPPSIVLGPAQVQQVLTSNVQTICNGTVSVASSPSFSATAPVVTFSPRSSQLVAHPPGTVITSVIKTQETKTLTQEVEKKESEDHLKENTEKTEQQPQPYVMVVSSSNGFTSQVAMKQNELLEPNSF
Chain of HSF1 (Q00613 whole entry): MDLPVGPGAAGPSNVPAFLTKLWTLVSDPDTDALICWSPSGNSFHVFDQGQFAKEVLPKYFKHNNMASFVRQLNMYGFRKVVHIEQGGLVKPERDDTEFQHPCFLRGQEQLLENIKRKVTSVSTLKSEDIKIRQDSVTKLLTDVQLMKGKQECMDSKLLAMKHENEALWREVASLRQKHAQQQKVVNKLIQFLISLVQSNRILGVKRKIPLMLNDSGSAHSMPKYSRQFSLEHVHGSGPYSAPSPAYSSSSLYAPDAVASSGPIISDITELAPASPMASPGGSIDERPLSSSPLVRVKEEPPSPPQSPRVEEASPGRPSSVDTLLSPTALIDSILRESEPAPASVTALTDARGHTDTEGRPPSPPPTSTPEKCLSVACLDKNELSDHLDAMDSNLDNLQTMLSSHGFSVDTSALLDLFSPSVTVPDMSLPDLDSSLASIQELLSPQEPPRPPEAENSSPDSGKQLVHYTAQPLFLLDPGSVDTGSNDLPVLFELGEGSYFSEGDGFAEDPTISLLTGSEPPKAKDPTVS
Chain of ELF4 (Q99607 whole entry): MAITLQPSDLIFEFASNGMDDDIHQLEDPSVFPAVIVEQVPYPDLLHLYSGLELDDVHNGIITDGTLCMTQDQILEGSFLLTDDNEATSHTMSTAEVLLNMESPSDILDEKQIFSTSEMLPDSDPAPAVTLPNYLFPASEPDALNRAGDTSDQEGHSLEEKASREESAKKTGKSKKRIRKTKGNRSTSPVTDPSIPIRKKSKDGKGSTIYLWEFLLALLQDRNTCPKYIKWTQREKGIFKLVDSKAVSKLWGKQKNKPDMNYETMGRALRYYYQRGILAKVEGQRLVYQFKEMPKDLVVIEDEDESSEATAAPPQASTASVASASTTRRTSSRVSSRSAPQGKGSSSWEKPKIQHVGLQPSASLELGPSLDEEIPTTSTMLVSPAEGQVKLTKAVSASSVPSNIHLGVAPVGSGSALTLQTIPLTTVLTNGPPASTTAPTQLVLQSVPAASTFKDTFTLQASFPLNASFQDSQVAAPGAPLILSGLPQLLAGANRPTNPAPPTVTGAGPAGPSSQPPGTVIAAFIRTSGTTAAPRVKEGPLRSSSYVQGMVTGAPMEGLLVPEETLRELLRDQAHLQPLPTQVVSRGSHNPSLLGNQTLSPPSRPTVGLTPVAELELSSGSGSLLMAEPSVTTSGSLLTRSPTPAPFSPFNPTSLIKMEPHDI
Chain of ETV1 (P50549 whole entry): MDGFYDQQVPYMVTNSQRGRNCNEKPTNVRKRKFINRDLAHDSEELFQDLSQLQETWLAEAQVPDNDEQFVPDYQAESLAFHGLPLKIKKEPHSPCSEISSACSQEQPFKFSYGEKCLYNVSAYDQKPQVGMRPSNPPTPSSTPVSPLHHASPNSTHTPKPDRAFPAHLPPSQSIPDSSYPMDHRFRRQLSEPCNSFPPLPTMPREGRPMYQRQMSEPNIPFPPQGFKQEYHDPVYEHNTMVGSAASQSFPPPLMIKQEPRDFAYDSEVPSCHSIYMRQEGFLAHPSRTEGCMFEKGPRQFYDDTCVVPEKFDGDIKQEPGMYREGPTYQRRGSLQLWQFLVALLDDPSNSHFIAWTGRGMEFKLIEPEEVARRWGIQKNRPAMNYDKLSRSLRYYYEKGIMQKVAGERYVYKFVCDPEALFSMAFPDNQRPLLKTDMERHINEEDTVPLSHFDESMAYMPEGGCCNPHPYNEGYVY
Chain of SPIB (Q01892 whole entry): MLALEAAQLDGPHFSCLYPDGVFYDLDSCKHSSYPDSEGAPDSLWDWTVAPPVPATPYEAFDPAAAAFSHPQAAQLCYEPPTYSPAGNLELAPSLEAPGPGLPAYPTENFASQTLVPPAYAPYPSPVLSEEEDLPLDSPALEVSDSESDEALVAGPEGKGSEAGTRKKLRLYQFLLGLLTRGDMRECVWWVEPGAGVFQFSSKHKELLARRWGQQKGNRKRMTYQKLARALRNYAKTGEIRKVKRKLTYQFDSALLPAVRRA

CCACAA was tested, and the binding signal (FLI1) was 1.2 fold enrichment (6-mer frequency, TF over GST control), the binding signal (ELK1) was 1.14 fold enrichment (6-mer frequency, TF over GST control) and the binding signal (GABPA) was 1.25 fold enrichment (6-mer frequency, TF over GST control). For the same sequence, the binding signal (ERG) was 1.09 fold enrichment (6-mer frequency, TF over GST control), the binding signal (ELF1) was 1.21 fold enrichment (6-mer frequency, TF over GST control) and the binding signal (EHF) was 1.08 fold enrichment (6-mer frequency, TF over GST control). The binding signal (SPI1) was 1.22 fold enrichment (6-mer frequency, TF over GST control), the binding signal (SPIB) was 1.07 fold enrichment (6-mer frequency, TF over GST control) and the binding signal (ELK3) was 1.34 fold enrichment (6-mer frequency, TF over GST control). For the same sequence, the binding signal (FEV) was 1.15 fold enrichment (6-mer frequency, TF over GST control), the binding signal (ETV5) was 1.19 fold enrichment (6-mer frequency, TF over GST control) and the binding signal (HSF1) was 1.1 fold enrichment (6-mer frequency, TF over GST control). The binding signal (SPIC) was 1.09 fold enrichment (6-mer frequency, TF over GST control), the binding signal (ELF4) was 1.17 fold enrichment (6-mer frequency, TF over GST control) and the binding signal (ELK4) was 1.07 fold enrichment (6-mer frequency, TF over GST control). The binding signal (ETV2) was 1.14 fold enrichment (6-mer frequency, TF over GST control), the binding signal (ELF3) was 1.39 fold enrichment (6-mer frequency, TF over GST control) and the binding signal (ETV1) was 1.19 fold enrichment (6-mer frequency, TF over GST control).
